High-throughput results: PubChem, National Center for Advancing Translational Sciences (NCATS)
POLK inh = DNA polymerase kappa (human) inhibition; purified Pol kappa, fluorescent DNA synthesis assay, 10 min; Potency, µM (doses to about 107 µM), inactives show at the top dose activity, negative = inhibition, actives largely listed as inhibitors; 400,000 compounds, 0.53% hits; also: potency is read from the fitted curve at half-maximal effect; % is scaled to controls: 0 for no effect and ±100 for the full control effect
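Here, compound and 10 nM enzyme are combined for 15 min at room temperature; adding 50 nM substrate (final) starts DNA synthesis, tracked by fluorescence at 0 and 10 min against buffer-only wells.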
POLB inh = inhibitors of human DNA polymerase beta; Potency, µM (doses to about 114 µM), inactives show at the top dose activity change, negative = inhibition, most hits filed as inhibitors; Pol beta primer extension/strand displacement, fluorescence kinetic; 340,000 compounds, 1.3% hits; AID 485314; also: potency is read from the fitted curve at half-maximal effect; % is scaled to controls: 0 for no effect and ±100 for the full control effect
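Human Pol beta at 10 nM; strand-displacement substrate 50 nM final. Compound exposure 15 min at room temperature before start, reaction 10 min at room temperature.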
Pol eta inh-1 = blocks human DNA polymerase eta activity; recombinant Pol eta, fluorescent DNA replication assay; Potency, µM (highest dose often 114 µM), without a hit: at the highest dose activity change, negative = inhibition, actives largely listed as inhibitors; 390,000 compounds, 1.2% hits; Q9Y253; also: potency is read from the fitted curve at half-maximal effect; % is scaled to controls: 0 for no effect and ±100 for the full control effect
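Pol eta (10 nM) was preincubated with compounds for 15 min at room temperature, after which fluorescent replication substrate (50 nM final) was added to start the reaction. Fluorescence was read kinetically at 0 and 10 min.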
WRN inhibitor = blocks human WRN helicase; Q14191; WRN helicase unwinding, fluorescent forked duplex, kinetic; Potency, µM (doses to about 114 µM), without a hit: top-dose activity change, negative = inhibition, actives largely listed as inhibitors; 360,000 compounds, 0.46% hits; also: potency is read from the fitted curve at half-maximal effect; % is scaled to controls: 0 for no effect and ±100 for the full control effect; nearly all actives have a fitted effect of over 55% in size
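Enzyme (20 nM final) and test compound sit together 15 min at room temperature before substrate addition. Substrate is a single-forked duplex oligonucleotide (100 nM) labelled with fluorophore and quencher, with 2 mM ATP; helicase unwinding raises red fluorescence, read kinetically.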
POLI inh = DNA polymerase iota (human) inhibition. Q9UNA4. Pol iota fluorescent replication assay, 10 min. Potency, µM (doses to about 115 µM), for inactives: at the top dose activity, negative = inhibition, actives largely listed as inhibitors. 390,000 compounds, 1% hits. AID 588590; also: potency is read from the fitted curve at half-maximal effect
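Fluorescent replication assay read twice, at 0 min and 10 min after adding 50 nM (final) substrate. Enzyme (10 nM) and compounds were first incubated 15 min at room temperature; enzyme-free buffer wells were negative controls.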
PI5P4K alpha inh = inhibitors of human PI5P4K alpha; P48426; PI5P4Kalpha enzyme, ADP-Glo luminescence, 60 min; hits give low values; max response, %; 330,000 compounds, 1.2% hits; active = max response of -50% or lower; inconclusive = between -30% and -50%; inactive = -30% or higher; also: value at the top dose of about 77 µM; % is scaled to controls: 0 for no effect and ±100 for the full control effect
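ADP-Glo luminescence end-point read after a 60 min room-temperature kinase reaction of PI5P4Kalpha plus substrate, initiated with ATP at 5 microM final. Buffer: 0.038 M HEPES pH 7.4, EGTA, 0.1% CHAPS, 5% DMSO.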
Pol iota confirm = Inhibitors of human DNA polymerase iota, confirmation. shares compounds with POLK inh. Pol iota primer extension, TAMRA/BHQ fluorescence. Potency, µM, hits mostly inhibitors. 1,500 compounds, 77% hits. AID 720496; also: potency is read from the fitted curve at half-maximal effect
Pol eta inh-2 = confirmation of human DNA polymerase eta inhibitors. Pol eta primer extension, TAMRA/BHQ fluorescence, 10 min. Potency, µM, usual class: inhibitors. AID 720502. 2,600 compounds, 64% hits. shares compounds with Pol eta inh-1; also: potency is read from the fitted curve at half-maximal effect
* marks the source's active call; other numbers are inactive results; [ ] = dose if it differs, or a comment. In the library only some 2.8% were active in any assay of this set; here they are far more common. Unless noted, calls follow the shape of the dose curve; as a rule, active = well fitted curve in the direction sought with a large enough effect; inconclusive = small, poorly fitted or top-dose-only effect, or another doubt; inactive = no such curve, though single readings can be large; an effect the other way counts as inactive or inconclusive.

How did O=C1Nc2ccccc2/C1=N/N=C/c1ccc(-c2ccc([N+](=O)[O-])cc2)o1 do in these assays?
POLK inh: 6%; POLB inh: -19%; Pol eta inh-1: inconclusive; WRN inhibitor: -36%[57.1 µM]; POLI inh: 31%; PI5P4K alpha inh: -5; Pol iota confirm: inconclusive

How did COCCn1c(C)cc(C(=O)COC(=O)c2cccc(O)c2)c1C do in these assays?
POLK inh: 0%; POLB inh: 8%; Pol eta inh-1: 2%; WRN inhibitor: -6%; POLI inh: -2%; PI5P4K alpha inh: -7

Results for Cc1nc(S/C(=C/c2ccc(-c3ccc(C(=O)O)cc3)o2)C(=O)O)n[nH]1 ?
POLK inh: inconclusive; POLB inh: 35µM*; Pol eta inh-1: 18µM*; WRN inhibitor: -18%[11.6 µM]; POLI inh: -95%; PI5P4K alpha inh: -70*; Pol iota confirm: 42*; Pol eta inh-2: 19*

How did CCCNC(=O)c1ccccc1NC(=O)CN(c1ccccc1)S(=O)(=O)N(C)C do in these assays?
POLK inh: -8%; POLB inh: 3%; Pol eta inh-1: -11%; WRN inhibitor: 4%; POLI inh: 23%; PI5P4K alpha inh: 4

How did CC(C)(C)c1ccc2c(S(=O)(=O)O)c(C(C)(C)C)ccc2c1 do in these assays?
POLK inh: 4%[19.4 µM]

Results for COc1cc2c(cc1/C=C1/NC(=O)N(CC(=O)Nc3ccccc3)C1=O)OCO2 ?
POLK inh: -16%; POLB inh: 11%; Pol eta inh-1: -3%; WRN inhibitor: -14%[57.1 µM]; POLI inh: -28%; PI5P4K alpha inh: -15

Results for CCNC1=C(Cl)C(=O)c2ccccc2C1=O ?
POLK inh: -11%; POLB inh: inconclusive; Pol eta inh-1: -22%; WRN inhibitor: -15%; POLI inh: -3%; PI5P4K alpha inh: -11

How did O=C1NN(c2ccccc2)C(=O)/C1=C/c1ccc(-c2ccc(C(=O)O)cc2)o1 do in these assays?
POLK inh: 18µM*; POLB inh: inconclusive; Pol eta inh-1: 7.1µM*; WRN inhibitor: 50µM*; POLI inh: 3.5µM*; PI5P4K alpha inh: inconclusive; Pol iota confirm: 24*; Pol eta inh-2: 27*

How did O=C(/C=C/c1ccco1)Nc1scc(-c2ccccc2)c1C(=O)O do in these assays?
POLK inh: 79µM*; POLB inh: -38%; Pol eta inh-1: 20µM*; WRN inhibitor: inconclusive; POLI inh: 28µM*; PI5P4K alpha inh: inconclusive; Pol iota confirm: 38*; Pol eta inh-2: 27*

Results for CCn1c2ccccc2c2cc(NC(=O)COC(=O)c3ccc(NC(=O)CC#N)cc3)ccc21 ?
POLK inh: 22µM*; Pol eta inh-1: inconclusive; WRN inhibitor: inconclusive; POLI inh: 22µM*; PI5P4K alpha inh: inconclusive; Pol iota confirm: inconclusive; Pol eta inh-2: 60*

Results for O=C(/C=C/c1ccco1)c1cccnc1 ?
POLK inh: inconclusive; POLB inh: -25%; Pol eta inh-1: 14µM*; WRN inhibitor: inconclusive; POLI inh: inconclusive; PI5P4K alpha inh: -27; Pol iota confirm: 67*; Pol eta inh-2: 30*

How did FC(F)(F)c1ccccc1-c1nccc(-n2ccnc2)n1 do in these assays?
POLK inh: 2%[60.1 µM]

What do the screens show for `Nc1ccc(C(=O)N2CCN(S(=O)(=O)c3ccc4c(c3)OCCO4)CC2)cc1[N+](=O)[O-]`?
POLK inh: -10%; POLB inh: 42%; Pol eta inh-1: -8%; WRN inhibitor: -10%; POLI inh: 9%; PI5P4K alpha inh: -10
